Bioassay records deposited in PubChem BioAssay by National Center for Advancing Translational Sciences (NCATS).
In the library only some 8.1% were active in any assay of this set; here they are far more common.
KB-3-1 cytotox: qHTS assay for MDR1-selective chemotherapeutics: Primary screen using the parental adenocarcinoma cell KB-3-1. KB-3-1 viability, CellTiter-Glo ATP luminescence, 72 h. Potency, µM (top dose mostly 46.1 µM), hits mostly cytotoxic. hit rate 1.4% among 400,000. AID 1347075, 2019; further: on the % scale 0 is the no-effect control and ±100 the full control effect; nearly all actives have a fitted effect of over 60% in size
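Luminescent ATP read-out (CellTiter-Glo) measures survival of drug-naive KB-3-1 cells after 72 h compound exposure at 37 °C. Titration series was screened from lowest to highest concentration, with DMSO vehicle plates as background controls.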
ELG1 repair inh: qHTS screen for small molecules that inhibit ELG1-dependent DNA repair in human embryonic kidney (HEK293T) cells expressing luciferase-tagged ELG1; HEK293T ELG1-luciferase reporter, luminescence, 16 h; DNA damage induced by 5-fluorouridine; hit rate 2.3% among 330,000; Potency, µM (titrated, usually from 46.1 µM), for inactives: at the top dose activity change, negative = inhibition, actives largely listed as inhibitors; AID 504467, 2011; further: on the % scale 0 is the no-effect control and ±100 the full control effect; nearly all actives have a fitted effect of over 55% in size
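Reporter activity after DNA damage by 5-fluorouridine is monitored. Compound-treated cells incubate 16 hr at 37 °C, then ONE-Glo is added for 30 min before luminescence reading.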
KB-V1 cytotox: qHTS assay for MDR1-selective chemotherapeutics: Primary screen using the drug-selected MDR subline cells KB-V1; KB-V1 MDR cells viability, CellTiter-Glo, 72 h; Potency, µM (titrated, usually from 46.1 µM), most hits filed as cytotoxic; hit rate 3.4% among 400,000; AID 1347076, 2019; further: on the % scale 0 is the no-effect control and ±100 the full control effect; nearly all actives have a fitted effect of over 60% in size
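Readout: CellTiter-Glo luminescence, 10 min after addition. Cells: KB-V1 MDR subline, 72 h at 37 degrees C with compound. Analysis: corrected, normalized data fitted to concentration-effect curves.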
MCF10A rereplic: A quantitative high throughput screen for small molecules that induce DNA re-replication in MCF 10a normal breast cells; AID 624296, 2012; MCF 10A DNA re-replication, Hoechst nuclear intensity, 48 h; Potency, µM (highest dose often 46.1 µM), without a hit: at the top dose activity, positive = re-replication, hits mostly activators; hit rate 2.9% among 350,000; further: % of control where 0% means no effect; nearly all actives have a fitted effect of over 50% in size
SW480 rerep: A quantitative high throughput screen for small molecules that induce DNA re-replication in SW480 colon adenocarcinoma cells; SW480 DNA re-replication, Hoechst DNA content imaging, 48 h; Potency, µM (doses to about 46.1 µM), for the others: top-dose re-replication activation, actives largely listed as activators; hit rate 1.8% among 340,000; AID 624297, 2012; further: % of control where 0% means no effect; nearly all actives have a fitted effect of over 55% in size
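Hoechst fluorescence of nuclei (405 nm excitation, 500-530 nm emission) measured by plate-scanning imager after 48 hr compound exposure at 37 C; re-replication scored as increased number of nuclei with elevated intensity.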
* hit, by the source's call; i = inactive; ? = inconclusive; nt = no result given; [ ] = remark or other dose. The call rests on the fitted dose curve; in most records, active means well fitted curve in the direction sought with a large enough effect; inconclusive means small, poorly fitted or top-dose-only effect, or another doubt; inactive means no such curve, though single readings can be large; an effect the other way counts as inactive or inconclusive. Potency means the concentration at half of the fitted maximal effect.

SMILES	KB-3-1 cytotox	ELG1 repair inh	KB-V1 cytotox	MCF10A rereplic	SW480 rerep
O=C(CC1SC(=Nc2ccccc2)N(CCCO)C1=O)Nc1ccc(Cl)cc1 (stereo not drawn)	?	?	?	7%	-4%
O=C(Nc1ccccc1)Nc1cc(OCC(F)(F)F)cc(OCC(F)(F)F)c1	?	?	16µM*	21µM*	15%
COc1cc(C(CCN2CCCC(C)C2)c2c(OC)cc(OC)c3c2OC(=O)CC3c2ccc(N(C)C)cc2)cc(OC)c1OC (stereo not drawn)	i	5%	?	5%	23%
CCN(Cc1nc2cc(Cl)ccc2c(=O)[nH]1)C(=O)c1cccc(NC(=O)c2cccs2)c1	i	16µM*	i	9%	2%
Cc1nn(-c2cccc(Cl)c2)c2nc(-c3ccco3)cc(C(=O)O)c12	i	5%	i	15µM*	-5%
C/C(=N\NC(=O)Cc1cccc2ccccc12)c1ccncc1	i	-9%	?	?	?
Cc1ccc(Sc2ncccc2O)cc1	i	nt	i	-6%	-3%
Cc1cccc(-c2nc(SCC(=O)Nc3ccc4c(c3)OCCO4)c(-c3ccccc3)[nH]2)c1	i	nt	i	nt	nt
CCOC(=O)C1(Cc2ccccc2)CCCN(C(=O)c2cn[nH]c2)C1 (stereo not drawn)	i	3%	i	-3%	-4%
Cc1ccc(C(=O)N2CCCN(c3nc4cc5c(cc4cc3C#N)OCO5)CC2)cc1	?	?	23µM*	8.2µM*	13µM*
CC(C)CC1=NN(C(=O)c2ccco2)C(O)(C(F)(F)F)C1 (stereo not drawn)	i	8%	i	-4%	-2%
Cc1cc(C)n2nc(C(=O)OCC(=O)Nc3cc(S(=O)(=O)N4CCOCC4)ccc3Cl)nc2n1	i	nt	i	20%	0%
O=C1c2ccccc2C(=O)N1CCSc1nc2ccccc2c(=O)n1CCCN1CCOCC1	i	7%	?	-8%	-4%
CN(C)c1cc[n+](CC(=O)Nc2ccc(Oc3ccccc3)cc2)cc1	16µM*	-21%	?	?	10%
O=C(CSc1nnc(-c2ccccc2)n1-c1ccccc1)c1cccs1	i	-23%	21µM*	?	0%
CCn1c(COc2ccccc2C)nnc1SCC(=O)CC(=O)Nc1ccccc1OC	i	-10%	8.2µM*	?	0%
CC1CCCCN1S(=O)(=O)c1ccc(C(=O)Nc2nnc(-c3ccco3)o2)cc1 (stereo not drawn)	?	?	5.8µM*	21%	?
ClCC1NCC(c2ccccc2Cl)c2c1[nH]c1ccccc21 (stereo not drawn)	?	-9%	i	3.7µM*	-9%
COc1ccc(CCNC(=O)c2cc(=O)c3ccc(C)cc3o2)cc1OC	?	16µM*	?	5%	?
O=[N+]([O-])c1ccc(Nc2nc(N3CCOCC3)nc(N3CCOCC3)n2)cc1	i	nt	i	2%	-20%
COC(=O)[C@@]12CCCCN1[C@H](c1ccc(-c3ccc(F)cc3)c(OC)c1)[C@H]1C(=O)N(C)C(=O)[C@H]12	?	13µM*	?	6%	-15%
CCOc1ccc(-c2noc(CCCC(=O)NC3CCCCC3)n2)cc1OC	i	2%	?	0%	-1%
CN(c1cccc(NC(=O)CN(c2ccc(F)cc2)S(C)(=O)=O)c1)S(C)(=O)=O	i	2%	i	-1%	1%
CC(C)Oc1ccc(CNC(=O)c2cc3cccc4c3n2CC(C)S4)cc1 (stereo not drawn)	i	nt	i	nt	nt
COc1ccc2c(=O)c(C(=O)O)c(-c3ccc4c(c3)OCO4)n(C)c2c1	i	-1%	i	0%	-3%
SMILES	KB-3-1 cytotox	ELG1 repair inh	KB-V1 cytotox	MCF10A rereplic	SW480 rerep
CCn1c(SCC(=O)Nc2ccc3c(c2)OCO3)nnc1-c1ccccc1O	i	-11%	i	3%	-17%
CCOc1ccc(CCNC(=O)c2cc(-c3ccccc3)c(N3CCOCC3)s2)cc1OCC	i	16µM*	i	2%	-4%
CCN(CC)CCNC(=O)c1ccc(NC(=O)c2ccc3c(c2)CCC3)cc1	i	?	i	15%	18µM*
COc1ccccc1C1=NOC(COc2ccc3c(C)cc(=O)oc3c2)C1 (stereo not drawn)	1.2µM*	-11%	18µM*	1.6µM*	8.2µM*
Cc1cc(C)c2c(N)c3cccc(C)c3nc2n1	7.3µM*	?	8.2µM*	21µM*	16µM*
CCc1n[nH]c(=S)n1/N=C/c1c(C)nn(-c2ccccc2)c1Cl	?	-15%	1.3µM*	-1%	3%
CN(C)c1ccc(NC(=O)CSc2nnc(-c3cccs3)n2Cc2ccco2)cc1	?	?	7.3µM*	27%	3%
CC(C)Cn1c(N)c(C(=O)COC(=O)c2ccc(Cl)cc2)c(=O)n(C)c1=O	i	18µM*	i	-30%	1%
O=C(Nc1ccc2c(c1)C(=O)N(CC1CCCO1)C2=O)c1ccc(Cl)c(Cl)c1 (stereo not drawn)	i	9.2µM*	21µM*	13%	-1%
O=[N+]([O-])c1ccc(SNc2ccccc2)c([N+](=O)[O-])c1	i	nt	23µM*	27%	-2%
O=C(Cn1cc2c(n1)CCCC2)N1CCCC1	i	16%	i	0%	-5%
Cc1ccc2nc(NC(=O)CN(C)S(=O)(=O)c3cccc4nsnc34)sc2c1	?	2%	?	?	2.3µM*
CCN(CC)CCNc1nc(-c2ccco2)c2c(c1C#N)CC(C)(C)OC2	i	5%	?	16%	12%
CC1(C)Cc2nc3sc4c(=O)n(Cc5ccccc5)cnc4c3cc2CS1	i	?	8.2µM*	?	-7%
CS(=O)(=O)c1ccc(NCCc2ccccn2)c([N+](=O)[O-])c1	i	10%	i	-1%	-4%
Cc1cc(NC(=O)C2CC(=O)N(c3cccc(Cl)c3)C2)no1 (stereo not drawn)	i	3%	i	-15%	-19%
CCOc1ccc(NC(=O)CN(C)C(=O)c2cccc3ccccc23)cc1OCC	?	2%	?	2%	-4%
COc1ccc(C(=O)N2CCC(n3nccc3NC(=O)C3CC3)CC2)c(OC)c1OC	i	?	?	5%	-1%
O=C(Nc1ccc(F)cc1)c1ccc(S(=O)(=O)N2CCOCC2)o1	i	16µM*	i	-6%	-11%
COc1ccc(NC(=O)c2ccc(-c3ccccc3)cc2)cc1NS(=O)(=O)c1ccc(F)cc1	i	?	i	4%	-6%
FC(F)(Cl)c1nnc2ccc(Cl)nn12	6.5µM*	10%	?	?	?
O=C1OC(C(=O)O)Cc2ccccc21 (stereo not drawn)	i	4%	i	18µM*	?
Cn1c(=O)cc(OCC(=O)N2CCCc3ccccc32)c2ccccc21	i	2%	15µM*	7%	-4%
Cc1ccc(CCNC(=O)c2cc3cc4cc(C)ccc4nc3s2)cc1	i	nt	i	nt	nt
